Assay outcomes as filed in PubChem.
SKKanGAS inh: inhibitors of SKKanGAS S. pyogenes growth in kanamycin (SK-promoter or general growth effect) | inhibition, % at 7.5 µM | AID 1662 | BacTiter-Glo, 6 h | hit rate 1.3% among 300,000;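 active = mean replicate score, as percent of positive control median, at least 50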;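 note: strain carries kanamycin resistance gene driven by streptokinase promoter and grows in 40 µg/ml kanamycin; loss of luminescence reflects streptokinase promoter inhibition or plain growth inhibition; 0% = median of DMSO wells and 100% = positive control at its reference dose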
PP5 inh: blocks human protein phosphatase 5 activity; P53041; purified PP5c, OMFP substrate fluorescence; inhibition, % at 6.7 µM; hit rate 0.18% among 320,000; AID 1987;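 active = inhibition above the campaign's mean inhibition across all tested compounds plus 3 SD, cut at about 9.5% in these data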;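 note: 0% = DMSO only and 100% = 100 µM cantharidin control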
Target sequence (P53041 whole entry, looked up): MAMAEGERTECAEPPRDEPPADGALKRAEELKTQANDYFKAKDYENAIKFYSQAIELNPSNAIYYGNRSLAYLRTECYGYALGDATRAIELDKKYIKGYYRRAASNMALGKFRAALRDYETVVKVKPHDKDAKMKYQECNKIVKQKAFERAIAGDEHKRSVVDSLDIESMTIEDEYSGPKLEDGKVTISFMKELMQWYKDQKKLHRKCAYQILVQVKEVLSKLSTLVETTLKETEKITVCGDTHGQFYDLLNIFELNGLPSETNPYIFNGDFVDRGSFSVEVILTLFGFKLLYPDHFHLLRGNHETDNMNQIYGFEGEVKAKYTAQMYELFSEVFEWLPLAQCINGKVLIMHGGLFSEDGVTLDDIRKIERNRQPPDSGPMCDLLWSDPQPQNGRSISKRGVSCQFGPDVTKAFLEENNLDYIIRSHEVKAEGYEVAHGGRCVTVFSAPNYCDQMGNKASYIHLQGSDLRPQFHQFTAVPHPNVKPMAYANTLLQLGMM
CSC inhib: blocks cancer stem cells; cancer stem cell-like cells viability, luminescence; inhibition, % at 7.5 µM; hit rate 1.1% among 300,000; in the data active = inhibition above about 75%; tested in HMLE shEcad cells
PP1 inh: blocks human PP1-alpha phosphatase, a PP5 counter-screen | P62136 | purified PP1alpha, OMFP fluorescence | inhibition, % at 6.7 µM | hit rate 0.9% among 320,000 | AID 2235;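 active = inhibition above the mean inhibition of all tested compounds plus 3 SD, computed separately for each screening campaign, cut at about 15% in these data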
Beta cell apopt: blocks beta cell apoptosis | INS-1E cytokine-induced death, ATP luminescence, 48 h; percent of positive-control rescue, neutral wells zero | protection from apoptosis, % (test concentration not listed) | hit rate 0.8% among 300,000;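 active = Every replicate reaches about 75%, or at least half do and their mean reaches it too, limit read from the data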;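 note: 0% = cytokine-treated negative control wells and 100% = positive control rescue; higher means more ATP so stronger rescue from cytokine killing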
An asterisk follows results filed as active. Most compounds without a hit are left out; they make up all but 3.1% or so of the library.

For C=CC[n+]1c(/C=C/c2ccc(OC(C)=O)c(OC)c2)ccc2ccccc21 the results were SKKanGAS inh 20, PP5 inh 3, CSC inhib -1, PP1 inh -2 and Beta cell apopt 28.
Screening N/C(=N\OC(=O)c1cccc(Cn2cc(C(F)(F)F)ccc2=O)c1)c1ccc(Cl)cc1 returned SKKanGAS inh 0, PP5 inh -1, CSC inhib 4, PP1 inh 1 and Beta cell apopt 113*.
For Cc1noc(C)c1S(=O)(=O)N1CCCC(C(=O)NCc2ccccc2Cl)C1 (stereo not given) the results were SKKanGAS inh -1, PP5 inh 0, CSC inhib 1, PP1 inh -3 and Beta cell apopt -3.
Screening Cc1ccc(C(=O)N/C(=C/c2ccc(-c3ccc([N+](=O)[O-])cc3)o2)C(=O)NCCCN(C)C)cc1 returned SKKanGAS inh 2, PP5 inh -1, CSC inhib 10 and PP1 inh -1.
Screening Cc1csc2nc(O)c(C(=O)NC3CCCCC3)c(=O)n12 returned SKKanGAS inh 0, PP5 inh -1, CSC inhib -3 and PP1 inh 0.
CCOC(=O)N1CCN(C(=O)c2ccc3c(c2)sc2nc(-c4ccc(OC)cc4)cn23)CC1 was read as SKKanGAS inh 45, PP5 inh 3, CSC inhib -11, PP1 inh -5 and Beta cell apopt 11.
Cc1ccc(Cc2cnc(NC(=O)c3ccco3)s2)cc1 was read as SKKanGAS inh 28, PP5 inh 1, CSC inhib 50, PP1 inh 1 and Beta cell apopt 0.
Screening O=C(CN(c1cccc(C(F)(F)F)c1)S(=O)(=O)c1ccc(Cl)c([N+](=O)[O-])c1)NCc1ccccc1Cl returned SKKanGAS inh 22, PP5 inh 6, CSC inhib 101*, PP1 inh 13 and Beta cell apopt -9.
For CCCCCCN(C(=O)CCCCCN1C(=O)NC(c2ccc(-c3ccccc3)cc2)C(C(=O)OCc2ccccc2)=C1C)C(C(=O)NCCCC)c1ccccn1 (stereo not given) the results were SKKanGAS inh 26.
Screening COc1ccccc1C(=O)NC(=S)Nc1ccc(N2CCN(C(=O)c3ccco3)CC2)cc1 returned SKKanGAS inh 88*, PP5 inh 4, CSC inhib 12, PP1 inh -15 and Beta cell apopt 3.
`COc1ccc(OC)c(/C=C2\S/C(=N/NC(=O)c3ccc4ccccc4c3)NC2=O)c1` gave SKKanGAS inh 106*, PP5 inh 2, CSC inhib 106*, PP1 inh 4 and Beta cell apopt 0.
CCS(=O)(=O)c1ccc(O)c(NC(=O)CC2(CC(=O)O)CCCC2)c1 was read as SKKanGAS inh -1, PP5 inh -3, CSC inhib -19, PP1 inh -6 and Beta cell apopt -5.
Screening COc1ccc(NC2CCCN(C(=O)c3cc4ncccn4n3)C2)cc1 (stereo not given) returned SKKanGAS inh 1, PP5 inh 2, CSC inhib -4, PP1 inh 0 and Beta cell apopt 2.
For CC(=O)N/C(=C\c1ccc(Br)s1)C(=O)O the results were SKKanGAS inh 2, PP5 inh 0, CSC inhib 0, PP1 inh 1 and Beta cell apopt -1.
Screening CCc1nc2c3cnn(-c4cc(Cl)ccc4C)c3ncn2n1 returned SKKanGAS inh 53*, PP5 inh 3, CSC inhib -13, PP1 inh 0 and Beta cell apopt 3.
For Cc1cccc2nc(COc3ccc4ccccc4c3Br)cn12 the results were SKKanGAS inh 64*, PP5 inh 1, CSC inhib 27, PP1 inh 6 and Beta cell apopt -5.
`O=C(NCCN1CCOCC1)c1cc(-c2ccc(Br)cc2)on1` gave SKKanGAS inh -4, PP5 inh 3, CSC inhib -6, PP1 inh -4 and Beta cell apopt -10.
For Cc1ccc(-c2nc(CS(=O)CC(=O)NCCN3CCCCCC3)c(C)o2)cc1 (stereo not given) the results were SKKanGAS inh -1, PP5 inh 0, CSC inhib -14, PP1 inh -2 and Beta cell apopt -5.
`CS(=O)(=O)Cc1ccc(C(=O)NC2CCSc3ccccc32)cc1` (stereo not given) gave SKKanGAS inh 4, PP5 inh 2, CSC inhib -14, PP1 inh 0 and Beta cell apopt -5.
`COc1ccc(N=C2S/C(=C\c3ccc(Cl)c([N+](=O)[O-])c3)C(=O)N2CCN(C)C)cc1` gave SKKanGAS inh 14, PP5 inh 3, CSC inhib 105*, PP1 inh 10 and Beta cell apopt 0.
For Cc1ccccc1C(=O)O[C@H]1[C@H](Cc2ccccc2)NS(=O)(=O)[C@H]2CC3C=C[C@]12O3 the results were CSC inhib -1 and Beta cell apopt -6.
For O=C(NCCCN1CCOCC1)c1ccc(CSc2ccc(Cl)cc2)cc1 the results were SKKanGAS inh 0, PP5 inh 2, CSC inhib 76*, PP1 inh 5 and Beta cell apopt -1.
COc1ccc(N(C)S(=O)(=O)c2cccc(C(=O)NCc3ccc(C)cc3)c2)cc1 was read as PP5 inh 6, CSC inhib 6, PP1 inh 1 and Beta cell apopt -2.
For Cc1nn(-c2ccccc2)c(N)c1Sc1ccc([N+](=O)[O-])cc1 the results were SKKanGAS inh 13, PP5 inh 1, CSC inhib -1, PP1 inh 1 and Beta cell apopt -12.
COc1ccc(CNc2oc(Cc3cccc4ccccc34)nc2C#N)cc1 was read as SKKanGAS inh 54*, PP5 inh 4, CSC inhib -15, PP1 inh 1 and Beta cell apopt -5.
For CCN(CC)C(=O)Oc1ccc(Cl)c2cccnc12 the results were SKKanGAS inh -13, PP5 inh 0, CSC inhib -9, PP1 inh -4 and Beta cell apopt -1.
c1ccc(CNc2nc(N3CCN(Cc4ccccc4)CC3)nc3ccccc23)cc1 was read as SKKanGAS inh 8, PP5 inh 4, CSC inhib 98*, PP1 inh 6 and Beta cell apopt 23.
`Cc1ccc(NC2=NCC(Cc3ccc(Br)cc3)S2)cc1` (stereo not given) gave SKKanGAS inh 85*, PP5 inh 3, CSC inhib 89*, PP1 inh 13 and Beta cell apopt 34.
Screening CC(C)CN1C2CCCC1CC(NC(=S)NCc1ccco1)C2 (stereo not given) returned SKKanGAS inh 10, PP5 inh -4, CSC inhib 4, PP1 inh -5 and Beta cell apopt -2.
`O=C(c1ccc(O)cc1)c1ccc(C(=O)c2ccc(O)cc2)cc1` gave SKKanGAS inh 83*, PP5 inh 1, CSC inhib 19, PP1 inh -1 and Beta cell apopt -1.
`S=C(Nc1ccccc1)Nc1nc2ccccc2n1CCOc1ccc(Cl)cc1` gave SKKanGAS inh 0, PP5 inh 0, CSC inhib active, PP1 inh 7 and Beta cell apopt 53.
